The sequences below were run on LXRb:RXRa (NR concentration 270 nM, RXRa partner concentration 90 nM) (assay: PBM binding z-score (relative to random genomic background probes); higher = stronger binding; sequences stand for … in GC…GCGATTGACAGCGTAGAATGAAGG).
Procedure: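 Protein-binding microarray (Agilent 4x180K custom design, double-stranded 60-nt probes: 5' GC cap, 34-nt variable region, 24-nt constant primer region; full probe sequence given). Purified or IVT nuclear receptor:RXRα heterodimers (3:1 NR:RXRα, mostly 270:90 nM) or homodimers were incubated for 1 h in PBS with 2% milk and no ligand, then detected with Alexa488 antibodies. Fluorescence from o1-orientation probes (~5 replicates averaged) was converted to z-scores against 500 random hg19 background probes. Variable regions are seed direct-repeat (DR0–DR5) sites, all their single-nucleotide variants and half-site ablations.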

Q: How did the PBM binding z-score turn out when AGTCAAAGTTGAGGACGAGGTAACGTAAAGCACG was run?
A: Its PBM binding z-score is -0.0986.

Q: CCTGCTAGGTCATGGTCAGCGAATCTACAGTATG was tested. Which PBM binding z-score did it give?
A: Its PBM binding z-score is 1.54.

Q: CGAACAAGGTCACCAGGACAGTGAAGAGGTTGGA was tested. Which PBM binding z-score did it give?
A: Its PBM binding z-score is 4.28.

Q: With ACTTACGGCTCAACGAGGTTATAGCACGCGTATA as the sequence, how does the PBM binding z-score read?
A: Its PBM binding z-score is 0.741.

Q: Which PBM binding z-score does the source give for ACTCGGATGACAAAGGTCAGAGCTACGCCAGTGA here?
A: Its PBM binding z-score is 3.36.

Q: For CACACTAGGTCACAGAGGTCAAAGTCCGTGCGTA, which PBM binding z-score is on record?
A: The PBM binding z-score was 6.24.

Q: CAAACCAGGTCAAGAGGTCAAAGTCCGCTTCCCG was tested. Which PBM binding z-score did it give?
A: Its PBM binding z-score is 5.73.

Q: With CCGACTGGGGCAAGGTCACCATAACGCACAGCCA as the sequence, how does the PBM binding z-score read?
A: The PBM binding z-score was 2.81.

Q: CGTCCAAGGTCAATGCTAGATCAGTGAAAGCATT was tested. Which PBM binding z-score did it give?
A: The PBM binding z-score was 3.56.

Q: For GCTAGTTGGTCAGTAAAAGGTGACACACCGGTCG, which PBM binding z-score is on record?
A: Its PBM binding z-score is 0.263.

Q: With TCTAGTTGGTCACGGAGGTCACAAACGACGGGTA as the sequence, how does the PBM binding z-score read?
A: Its PBM binding z-score is 3.15.

Q: For TGTCAATGTTCAAAGGTAACGTAAGTATCCACAC, which PBM binding z-score is on record?
A: Its PBM binding z-score is 0.772.

Q: Which PBM binding z-score does the source give for ATATGTAGGTTAGCTGGGGTCATTCACACTAGGC here?
A: Its PBM binding z-score is 5.1.

Q: For TTACCAAGGTGAACGGTCGTTGATGCACGCCTTG, which PBM binding z-score is on record?
A: The PBM binding z-score was 0.334.

Q: Which PBM binding z-score does the source give for CGTCCAAGGTCACGGTCAGTGAAAGAGACTCGAA here?
A: The PBM binding z-score was 4.76.

Q: How did the PBM binding z-score turn out when AGAATGAGGTCATTAAGATCAGGGAATTGCGGTC was run?
A: The PBM binding z-score was 4.71.

Q: For AATACAAGGTCATCGTAGGCCAGAGTACGCACAG, which PBM binding z-score is on record?
A: The PBM binding z-score was 5.13.

Q: Which PBM binding z-score does the source give for GGAACGAGGGCATTCGAGTTCATAGCATGGCGAT here?
A: Its PBM binding z-score is 3.44.

Q: TAGCCTAGGGCATTCAGGGGCCAGTATAGAAAGC was tested. Which PBM binding z-score did it give?
A: Its PBM binding z-score is -0.231.

Q: For TAGCCTAGGTCGTTCAGGGGCCAGTATAGAAAGC, which PBM binding z-score is on record?
A: The PBM binding z-score was 0.582.

Q: With TACCCTAGGTCATTCAGGGGCCAGTATAGAAAGC as the sequence, how does the PBM binding z-score read?
A: The PBM binding z-score was 4.5.

Q: For CGTCAAAGTTCAACTGAGGTAACGTAAAGCACGC, which PBM binding z-score is on record?
A: The PBM binding z-score was 4.09.

Q: With AGCGAAAGGTCGAGGTGAGTATAGAGAAAGGGAA as the sequence, how does the PBM binding z-score read?
A: Its PBM binding z-score is 2.7.

Q: Which PBM binding z-score does the source give for CGTCCAAGGACAATGCTAGGTCAGTGAAAGCATT here?
A: Its PBM binding z-score is -0.0607.

Q: How did the PBM binding z-score turn out when GCTGCTAGGTCAACTGATGGCCAGCTAAAGCTCG was run?
A: Its PBM binding z-score is 1.66.

Q: For CGAACTAGGTCATTGACAGGACAGTGGATAGTAA, which PBM binding z-score is on record?
A: The PBM binding z-score was 1.97.

Q: With TATACAAGGTCAAAGGCCAGAGTACGAATGTCGA as the sequence, how does the PBM binding z-score read?
A: Its PBM binding z-score is 5.46.

Q: With ATATGTAGGTTAGGGTCAGTCAGAAAGTAGGGAA as the sequence, how does the PBM binding z-score read?
A: Its PBM binding z-score is 3.

Q: With AGAATGAGGTCAAGATCAGGGAAACAGAATACAT as the sequence, how does the PBM binding z-score read?
A: The PBM binding z-score was 5.08.

Q: For AGTCAAACTTCAGGACGAGGTAACGTAAAGCACG, which PBM binding z-score is on record?
A: The PBM binding z-score was -0.266.

Q: For TAGCCTAGGTCATGGGCCAGTGTACCACGCGAAC, which PBM binding z-score is on record?
A: The PBM binding z-score was 2.46.

Q: For ATATGTAGGTTAAGCGTCATTCAGGTTGGTTCGC, which PBM binding z-score is on record?
A: Its PBM binding z-score is 0.883.

Q: Which PBM binding z-score does the source give for CTATGTAGGTTAAGGGAGTCATTCAGTTTGAAAG here?
A: The PBM binding z-score was 0.642.

Q: CAAACTAGGTCAAGGTCTAAGTCGGTTTGTGCCA was tested. Which PBM binding z-score did it give?
A: Its PBM binding z-score is 1.6.

Q: CGCACTAGGTCATCCAGGACAGTGAATACATTGA was tested. Which PBM binding z-score did it give?
A: Its PBM binding z-score is 2.21.

Q: GATACAGGGTCAGCTACAGGCCAGAGTATGGAAA was tested. Which PBM binding z-score did it give?
A: Its PBM binding z-score is 2.51.

Q: With TTGCCAAGGTGAAAGGTCGTTGATGCACGCCTTG as the sequence, how does the PBM binding z-score read?
A: Its PBM binding z-score is 2.63.

Q: CGTCAAAGGTCAGCAGGTCAGTGAAAGCGACGTG was tested. Which PBM binding z-score did it give?
A: The PBM binding z-score was 4.97.

Q: ATCGAAAGGTCGACGCGGTGAGTATACACCGTTT was tested. Which PBM binding z-score did it give?
A: Its PBM binding z-score is 2.25.

Q: How did the PBM binding z-score turn out when CCTAGTTGGTCAAGGTCACATACGCTATAGGTAC was run?
A: The PBM binding z-score was 3.56.

Source: the supplement of paper PMC6555819
